± gives the standard deviation of the averaged measurements. In all, about 33,000 sequences were measured (“E-score (rank enrichment, -0.5 to 0.5)”: median about -0.0075, highest 2% from about 0.23 on). This excerpt belongs to a sample that is enriched for the highest values.
What follows are sequences tested on WT Max(13-93) synthetic (M65Nle) (assay: PBM 8-mer E-score (E-score (rank enrichment, -0.5 to 0.5)); higher = stronger preferential binding).
Description: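 Protein binding microarray (universal PBM chip covering all 10-mers in fixed probe flanks) with chemically synthesized human Max(13-93) bHLH-LZ analogs (not full-length Max) bearing noncanonical residues (hArg, Tha, Aib, Nle at 65) and aromatic Cys staples. Read-out per 8-mer (and its reverse complement): E-score (rank-based enrichment, -0.5 to 0.5) and Z-score of median probe intensity.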

Sequence | PBM 8-mer E-score
ATTAACAA | 0.289 ± 0.057
AACGTGGG | 0.215 ± 0.03
GTCGTCCA | -0.159 ± 0.064
CAGTGCGA | -0.0198 ± 0.16
AAACAGTC | -0.0664 ± 0.047
CCCTCCTA | 0.0972 ± 0.061
CCTACAGA | -0.0418 ± 0.11
CATGTCCA | 0.124 ± 0.026
GCGTGCCC | -0.0787 ± 0.13
AAATGTGG | 0.245 ± 0.048
AACGCGTG | 0.222 ± 0.068
ACTCGGTG | -0.111 ± 0.026
AAGCGCGC | 0.0137 ± 0.0014
ACGGTCCA | -0.222 ± 0.021
ATAATGCA | 0.161 ± 0.072
CACCATTA | -0.0432 ± 0.14
CTTACCGC | -0.13 ± 0.11
GAGGAAAA | 0.113 ± 0.23
CAAGTATA | 0.0775 ± 0.011
ATGGTCCA | -0.0964 ± 0.052
CCTCACAC | -0.0382 ± 0.027
GCCTTGCC | -0.201 ± 0.024
AAGTGACT | -0.00483 ± 0.05
CTCGCGGC | -0.138 ± 0.055
AATTGGCA | 0.139 ± 0.04
CGCGTGAG | 0.0752 ± 0.04

Sequence | PBM 8-mer E-score
GATAAAAA | 0.242 ± 0.021
AAACGTGG | 0.206 ± 0.021
AACGTACG | 0.157 ± 0.067
TACGTAAA | 0.233 ± 0.068
GCATAGTA | 0.0884 ± 0.0015
AATAGAGG | 0.00232 ± 0.055
GGCTGGAA | -0.0381 ± 0.036
ATCTAATG | -0.0696 ± 0.071
CATGCCCA | 0.00676 ± 0.079
ACAAAAAC | 0.215 ± 0.07
GCATATGC | 0.245 ± 0.008
AGAGAGCG | -0.102 ± 0.039
CGGCAGAC | -0.218 ± 0.039
TGATAAAA | 0.282 ± 0.056
AAATGACG | 0.0648 ± 0.073
AGAATAAT | 0.177 ± 0.0073
TCACGTGA | 0.444 ± 0.018
AGGTGGGG | 0.0712 ± 0.15
AACGTGCA | 0.283 ± 0.044
AATACAAA | 0.288 ± 0.024
AGCAGAAG | -0.0139 ± 0.09
AACACGTA | 0.189 ± 0.04
ACCTGGGC | -0.318 ± 0.086
AGATCTAG | -0.118 ± 0.06
TCGGACCA | -0.114 ± 0.059
GCGGTGAC | -0.146 ± 0.14

Sequence | PBM 8-mer E-score
GACTACAC | 0.0803 ± 0.16
GAGCTTGA | -0.165 ± 0.014
AAGGTTCG | 0.00686 ± 0.047
ATGGGCTA | 0.0445 ± 0.068
GTCTTTAA | 0.0691 ± 0.12
ATTAAATA | 0.174 ± 0.085
AAAACATA | 0.0863 ± 0.034
CGGACGAG | -0.203 ± 0.017
CGAGGCCG | -0.243 ± 0.075
GCCCCGTA | -0.0782 ± 0.17
AAATTATG | 0.127 ± 0.011
TATGACAA | 0.22 ± 0.013
ACGTGTAC | 0.354 ± 0.014
ACTAGGCA | -0.0155 ± 0.066
TGCTTGAA | 0.0947 ± 0.15
CGATATAG | -0.0681 ± 0.07
ACAAGTGA | 0.0895 ± 0.13
ATGTTATC | 0.0836 ± 0.016
CAATATTA | 0.157 ± 0.12
AGGAGGAC | -0.0293 ± 0.04
GTCCCGCA | -0.141 ± 0.005
GTTCGGGA | -0.13 ± 0.11
AAACAAAC | 0.0359 ± 0.011
GCACGACA | -0.0608 ± 0.098
CTATCTGC | -0.0743 ± 0.063
ATGTTAAC | 0.291 ± 0.035

Sequence | PBM 8-mer E-score
GTGTTAAC | 0.0845 ± 0.082
AAAATATA | 0.254 ± 0.032
CATGCTTA | 0.246 ± 0.045
CCCGTGTA | 0.183 ± 0.1
AAGCTCAT | -0.131 ± 0.098
ACTTGGCA | 0.0244 ± 0.14
ATGTAAAT | 0.224 ± 0.021
GACGTGCC | -0.0759 ± 0.054
CCCGCCCG | 0.025 ± 0.078
AATGACAA | 0.296 ± 0.089
AACCACGT | 0.392 ± 0.0086
TAATATTA | 0.37 ± 0.026
GGTAAAAA | -0.00424 ± 0.074
CCTGTGAA | -0.00915 ± 0.077
ATTGTCTA | 0.26 ± 0.005
AGGCGAAG | -0.078 ± 0.072
CGACCAGC | -0.0396 ± 0.11
CTATATCC | 0.135 ± 0.012
GTGAATCA | -0.115 ± 0.022
CTGACCAA | -0.00243 ± 0.0086
AAGGCGTC | -0.0911 ± 0.022
CTGTATGA | 0.012 ± 0.079
ATACATGG | 0.134 ± 0.045
AGCATGTA | 0.238 ± 0.019
AGGAAAAT | 0.102 ± 0.051
TATGTGAA | 0.254 ± 0.13

Sequence | PBM 8-mer E-score
CATGTGAG | 0.226 ± 0.08
AATATGTC | 0.0761 ± 0.1
AGAAGCAT | 0.135 ± 0.018
TAATATAA | 0.183 ± 0.014
CGTATACG | 0.241 ± 0.024
ACACGCGG | 0.281 ± 0.03
CCAAGCAC | 0.139 ± 0.07
ATAACGTA | 0.203 ± 0.091
CAATCTCA | 8e-05 ± 0.15
CATGTGGA | 0.324 ± 0.032
ACGCACGT | 0.314 ± 0.041
CCCACGCA | -0.00155 ± 0.1
GCCTACAC | -0.0291 ± 0.029
ATTCGATA | 0.0933 ± 0.11
CCTCCCAA | 0.0602 ± 0.2
GCGTGCTA | 0.197 ± 0.0073
GATGTGAC | -0.231 ± 0.026
CAAGATAC | 0.146 ± 0.047
ATTTATAA | 0.241 ± 0.035
ACGGGCTC | -0.297 ± 0.085
CGTGGCCC | 0.0336 ± 0.14
CTGGGTAC | -0.201 ± 0.15
AACCGCAT | -0.102 ± 0.13
TGACGCCA | -0.0607 ± 0.033
CCGAAACC | -0.199 ± 0.026
ATTAAACA | 0.095 ± 0.031

Sequence | PBM 8-mer E-score
ACGTGGTA | 0.347 ± 0.069
ATATTCAC | 0.234 ± 0.022
CCAGCGGA | -0.175 ± 0.022
GTCGACAA | 0.0204 ± 0.0078
ATATAGTC | 0.107 ± 0.0014
AGTTTCAA | -0.0849 ± 0.1
AATATGTG | 0.273 ± 0.036
TGGGACAA | 0.233 ± 0.12
AATAATCA | 0.125 ± 0.0096
AAAAACGA | 0.25 ± 0.03
CAATAACG | 0.0031 ± 0.057
ATGTTTCC | 0.225 ± 0.092
CGGCAACA | -0.15 ± 0.01
AGAAAAGC | 0.121 ± 0.075
TTAGCGAA | -0.0471 ± 0.069
TCTTGGAA | -0.078 ± 0.026
ATAACATA | 0.266 ± 0.023
CGCGCCCA | 0.0179 ± 0.03
CATCATAA | 0.168 ± 0.045
ATCATCAA | -0.0899 ± 0.0026
ATACCAAA | 0.124 ± 0.029
CTTAACAC | 0.135 ± 0.068
GTCGAAAC | 0.079 ± 0.031
ACGTGCAG | 0.325 ± 0.063
TAGTAGGA | -0.0355 ± 0.069
ACAACACC | 0.158 ± 0.0054

Sequence | PBM 8-mer E-score
ATGGAGGC | -0.00616 ± 0.011
CCCGCGCC | -0.134 ± 0.14
CGTACACC | 0.0276 ± 0.012
CATATTAG | 0.15 ± 0.046
CCGCGTGC | 0.268 ± 0.051
CATATACA | 0.271 ± 0.067
ACCACGCC | 0.0629 ± 0.16
GTTCATTA | 0.113 ± 0.06
CCCATGTA | 0.0146 ± 0.049
CAACATAC | 0.112 ± 0.046
AAATATAA | 0.24 ± 0.048
CTATATGA | 0.0892 ± 0.063
CATCATTC | -0.011 ± 0.044
ACAGGCGA | -0.138 ± 0.092
AGATTGGG | 0.0796 ± 0.049
AAAGATAG | 0.0319 ± 0.07
ACGTTTAG | 0.0123 ± 0.031
GTTGTCTA | 0.224 ± 0.094
AACATGGA | 0.106 ± 0.052
ATCCGAAA | -0.03 ± 0.061
CCGGCACG | -0.00989 ± 0.099
